Compound activity (PubChem)
Only some compounds are listed: those with a hit (about 21% of all), similar ones and a draw of the others.
Giardia FBPA inh: blocks Giardia fructose-bisphosphate aldolase activity; A8B2U2; purified Giardia FBPA; Potency, µM (top dose mostly 59.6 µM), without a hit: at the top dose activity, negative = inhibition, actives largely listed as inhibitors; 290,000 tested, 0.71% active; note: potency is the fitted concentration of half-maximal effect; % is set by controls: 0 for no effect and ±100 for the full control effect; nearly all actives have a fitted effect of over 55% in size
Target sequence (A8B2U2 whole entry, looked up): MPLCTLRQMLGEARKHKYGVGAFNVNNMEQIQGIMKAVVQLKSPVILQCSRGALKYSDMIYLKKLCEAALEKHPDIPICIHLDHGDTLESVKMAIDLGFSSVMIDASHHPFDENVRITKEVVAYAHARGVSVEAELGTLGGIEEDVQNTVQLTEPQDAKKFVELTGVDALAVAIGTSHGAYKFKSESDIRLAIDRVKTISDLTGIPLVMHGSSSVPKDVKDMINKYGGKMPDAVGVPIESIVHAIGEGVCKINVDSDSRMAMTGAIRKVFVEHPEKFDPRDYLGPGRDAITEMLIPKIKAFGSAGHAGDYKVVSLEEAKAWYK
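Giardia FBPA (40 nM reagent) was preincubated 10 min at RT with compound (up to 57.5 uM final), then substrate plus GAPDH/TPI/NAD/arsenate coupling system with diaphorase/resazurin was added; resorufin fluorescence (525/598 nm) was read after 20 min.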
Pf growth 96h: P. falciparum growth inhibition at 96 hour, primary screen for plastid delayed-death inhibitors; P. falciparum luciferase reporter growth, 96 h; Potency, µM (highest dose often 28.7 µM), for inactives: at the highest dose activity change, negative = inhibition, usual class: inhibitors; 320,000 tested, 6.9% active; AID 504834; note: potency is the fitted concentration of half-maximal effect; % is set by controls: 0 for no effect and ±100 for the full control effect
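P. falciparum expressing integrated firefly luciferase, in erythrocytes at 2% hematocrit, 0.05% parasitemia, incubated with compounds 96 h at 37 C, 5% CO2. Growth inhibition read as loss of luminescence; two-generation exposure targets delayed-death apicoplast inhibitors.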
NS1 function inh: influenza NS1 inhibition | Potency, µM (titrated, usually from 46.1 µM), inactives show top-dose activity, positive = more growth | 270,000 tested, 0.4% active | AID 2326; calls by dose curve; note: potency is the fitted concentration of half-maximal effect; actives are rising curves; nearly all actives have a fitted effect of over 50% in size
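A cell-based growth assay was used: compounds that relieve NS1-induced slow growth of budding yeast raise OD600. Assay medium was yeast nitrogen base with ammonium sulphate and -URA supplement, pH 6.0, with 2% galactose.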
Shiga toxin inh: blocks Shiga toxin action in Vero cells; 290,000 tested, 9.2% active; Vero cells, Shiga toxin protein synthesis inhibition reporter; inhibition, % at 38.7 µM; in the data active = inhibition mostly above about 28%, no sharp cut-off; inactive = mostly below about 43%; note: 0% is about no effect
CHX counter: counter-screen for Shiga toxin inhibitors: cycloheximide protein synthesis inhibition; AID 2314; 300,000 tested, 12% active; cell reporter, cycloheximide protein synthesis inhibition counterscreen; max response, %; in the data active = max response mostly above about 13%, no sharp cut-off; inactive = mostly below about 14%; note: read at 38.3 µM for the half of the compounds with a filed dose; 0% is about no effect
Pf growth 48h: inhibits P. falciparum growth in the first generation, 48 h; AID 504832; 310,000 tested, 5.9% active; P. falciparum luciferase growth in erythrocytes, 48 h; Potency, µM (series often up to 28.7 µM), inactives show at the top dose activity change, negative = inhibition, usual class: inhibitors; note: potency is the fitted concentration of half-maximal effect; % is set by controls: 0 for no effect and ±100 for the full control effect
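Luminescence readout; reporter = integrated firefly luciferase in P. falciparum. RBC culture at 2% hematocrit, 0.1% parasitemia final, 37 C/5% CO2; decreased signal taken as growth inhibition.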
Active calls of the source: *; u = inconclusive; x = no result shown; [ ] = remark or other dose. Unless noted, calls come from the whole dose curve; as a rule, active = well fitted curve in the direction sought with a large enough effect; inconclusive = small, poorly fitted or top-dose-only effect, or another doubt; inactive = no such curve, though single readings can be large; an effect the other way counts as inactive or inconclusive.

SMILES | Giardia FBPA inh | Pf growth 96h | NS1 function inh | Shiga toxin inh | CHX counter | Pf growth 48h
CCOCCCn1c(=NC(=O)c2cccs2)c(C#N)cc2c(=O)n3ccccc3nc21 | -7.0% | 10.4µM* | 2.0% | 12.5 | 0.8 | 4.65µM*
Cc1ccc(O)c(C(=O)c2cnn(-c3ccccc3)c2)c1 | 3.3% | x | -6.1% | 108.4* | 26.9* | 96.8%
COC(=O)CN=C1OC(=O)N2C(=O)C3=C4[C@@H](C[C@H]5C(=O)N(c6ccccc6)C(=O)[C@H]5[C@H]4[C@@]12Cc1ccccc1)[C@H]1C(=O)N(c2ccccc2)C(=O)[C@H]1[C@H]3C | 1.1% | u | -16.5% | -4.5 | -3.1 | 11.7µM*
N#Cc1ccsc1NC(=O)COC(=O)c1cc2ccccc2cc1O | -21.4% | 42.5% | 16.8% | 84.2* | 30.6* | 64.3%
CC(C)(C)c1ccc(NC(=O)CC2(C(F)(F)F)OCCO2)cc1 | -1.9% | -11.0% | -4.5% | 33.2 | 32.1* | x
CCN1CCN(C(C)CCc2ccccc2)CC1 (configuration not stated) | u | 32.0% | 2.3% | -5.0 | 2.0 | 15.2%
O=C(N/N=C/c1ccc(O)c(Br)c1)c1cc2c(ccc3ccccc32)o1 | x | u | 7.4% | -10.0 | -1.7 | u
CCCn1c(=NC(=O)c2ccc3c(c2)OCO3)c(C#N)cc2c(=O)n3cccc(C)c3nc21 | -0.1% | 4.8%[5.75 µM] | -62.9% | -1.1 | -3.9 | 14.8%
O=C(CCCc1ccccc1)NCCN1CCOCC1 | 8.2% | 22.7% | 6.2% | -1.2 | -3.0 | 21.3%
Cc1ccc(NC(=O)NCCN2CCN(C(=O)Nc3ccc(C)cc3)CC2)cc1 | 8.0% | u | -0.6% | -5.9 | -4.9 | u
COc1ccc(CN(C(=O)c2cc(=O)c3ccccc3o2)C2CCS(=O)(=O)C2)cc1 (configuration not stated) | 10.1% | u | -3.8% | -3.0 | -1.4 | -14.9%
N#Cc1ccc(NC(=S)NCCN2CCOCC2)cc1 | 0.7% | 11.8% | x | -3.7 | 11.3 | -6.4%[5.75 µM]
Nc1cc(Cl)ccc1Nc1ccncc1 | 3.8% | u | 2.9% | -11.2 | -1.7 | 15.1%
CCOc1cccc(C(=O)NC(=S)Nc2ccccc2)c1 | -9.1% | -19.6% | 27.2% | 141.2* | 104.5* | 244.9%
CCC(C)NS(=O)(=O)c1ccc(S(=O)(=O)N(CCc2ccc(OC)c(OC)c2)Cc2cccs2)cc1 (configuration not stated) | -1.3% | -2.7% | 19.5% | 6.4 | -0.9 | u
COC(=O)[C@@]12CCCCN1[C@H](c1ccc(-c3ccc(C(C)=O)cc3)c(OC)c1)[C@@H]1C(=O)N(C)C(=O)[C@@H]12 | x | u | x | x | x | 8.28µM*
O=C(COC(=O)c1c2c(nc3ccccc13)/C(=C\c1cccs1)CCC2)Nc1ccccc1 | -5.2% | u | 24.2% | 9.8 | 0.1 | u
CCCC[C@@H](C)[C@@H](OC(=O)C[C@@H](CC(=O)O)C(=O)O)[C@H](C[C@@H](C)CCCCCC[C@@H](O)C[C@H](O)[C@H](C)N)OC(=O)C[C@@H](CC(=O)O)C(=O)O | 12.5% | x | x | -11.9 | -4.2 | x
c1ccc(-c2ccccc2OCCCN2CCCC2)cc1 | -17.8% | u | 10.5% | -8.1 | -2.6 | -22.7%
C(#Cc1ccccc1)C[N+]1(CC#Cc2ccccc2)CCCCC1 | -8.5% | -21.8% | -12.5% | -14.3 | 1.7 | -13.7%
O=C(COC(=O)C1CC(=O)N(Cc2ccco2)C1)c1ccc(OC(=O)c2ccco2)cc1 (configuration not stated) | -15.9% | x | 9.8% | 26.5 | 10.4* | -5.0%
CC(NC(=O)c1cc(S(=O)(=O)N(C)C)ccc1N1CCCC1)C1CC2CCC1C2 (configuration not stated) | -0.2% | u | x | -18.6 | -2.9 | u
O=C(CSc1nc(O)cc(=O)[nH]1)N1c2ccccc2CCc2ccccc21 | 9.2% | u | 24.4% | -4.6 | -2.0 | 51.4%
CC(=O)NC1CC2CCCC(C1)N2S(=O)(=O)c1cccc(F)c1 (configuration not stated) | 5.6% | 8.28µM* | -0.7% | -7.0 | -3.1 | x
COc1ccc(NS(=O)(=O)c2cc(NC(=O)c3cccc(OCc4c(C)noc4C)c3)ccc2OC)cc1 | 2.9% | 6.57µM* | u | -6.6 | -1.3 | 9.28µM*
SMILES | Giardia FBPA inh | Pf growth 96h | NS1 function inh | Shiga toxin inh | CHX counter | Pf growth 48h
Cc1ccc2nc(NS(=O)(=O)c3cn(C)nc3C)sc2c1 | x | 34.9% | 9.8% | -16.3 | 3.0 | u
C=CCSc1nnc2c(n1)OC(c1cccnc1)N(C(C)=O)c1ccccc1-2 (configuration not stated) | 2.0% | u | -3.9% | -30.8 | 1.7 | -3.0%
O=C(Nc1ccc(Cl)c(S(=O)(=O)N2CCCCC2)c1)c1cccnc1 | x | u | x | x | x | 11.7µM*
COc1ccc(N=Cc2ccc(-c3ccccc3)o2)cc1 | -26.1% | 11.7µM* | -3.5% | 11.0 | 16.3* | 8.6%
CC(NC(=O)OC1CCCCC1)N1C(=O)C2C3C=CC(C3)C2C1=O (configuration not stated) | x | u | -2.4% | -8.0 | 11.0 | 6.9%
CC(Nc1nc(-c2ccncc2)nc2ccccc12)c1ccccc1 (configuration not stated) | 8.5% | 4.65µM* | -2.9% | -4.8 | -4.8 | 5.22µM*
O=C(COc1ccccc1Cl)N1CCc2ccccc2C1 | 1.3% | 10.1% | -28.3% | x | 4.1 | 0.1%
Oc1ccccc1N1CCN(c2ncccn2)CC1 | -7.8% | x | -3.4% | -3.9 | 9.0 | -3.7%
CC(C)(C)OC(=O)NCCCC[C@H](NC(=O)c1nc[nH]c1C(=O)N[C@@H](CCCCNC(=O)OC(C)(C)C)C(=O)OC(C)(C)C)C(=O)OC(C)(C)C | -15.9% | 1.65µM* | -9.1% | -6.1 | 6.1 | 2.08µM*
COc1ccc(C2CC(c3cccs3)=NN2C(=O)CCC(=O)O)cc1 (configuration not stated) | 26.6% | u | 15.4% | x | -2.1 | 20.8%
O=C(NCCc1ccccn1)C1CCCN(S(=O)(=O)Cc2ccccc2)C1 (configuration not stated) | 3.7% | 3.7µM* | -7.6% | -14.3 | -1.7 | x
O=[N+]([O-])c1cc(/C=N/OCc2c(Cl)cccc2Cl)ccc1N1CCOCC1 | 1.8% | u | -3.7% | 15.3 | 18.7* | u
CCCc1nc2c(C)cc(C)cc2c(N)c1CC | u | 10.4µM* | -6.5% | -13.0 | 1.7 | 9.28µM*
S=C(NCCc1ccccc1)N1CCN(C23CC4CC(CC(C4)C2)C3)CC1 | 1.3% | 88.6% | x | -6.3 | -5.2 | 9.28µM*
CC(=O)N1CCCc2cc(S(=O)(=O)N3CCCC(C(=O)N4CCN(c5ccccc5)CC4)C3)ccc21 (configuration not stated) | -5.8% | -0.1% | u | -18.2 | 4.2 | u
COc1ccc(NC(=O)NCCN2CCN(c3cc(OC)ccc3OC)CC2)cc1 | 3.9% | -24.8% | 14.0% | -7.6 | 0.6 | -8.7%
CCOc1ccc(Nc2nc(N)nc(CSC(=S)N3CCN(c4ccccc4)CC3)n2)cc1 | -7.3% | 13.1µM* | 7.7% | 24.6 | 4.5 | 11.7µM*
CCN(CC)c1ccc(/C=N/N(c2ccccc2)c2ccccc2)c(O)c1 | -8.6% | 7.38µM* | 17.5% | -5.0 | -1.3 | u
CC[C@@]12C(=O)N(c3cccc(Br)c3)C(=O)N1[C@H](c1cccc(C)c1)[C@@H]1C(=O)N(Cc3ccccc3)C(=O)[C@@H]12 | x | 5.22µM* | x | x | x | 4.15µM*
COc1cccc(CN2CCCC(N3CCc4ccccc4C3)C2)c1O (configuration not stated) | -11.4% | -1.2% | 14.6% | -7.9 | -2.1 | u
O=C(O)C(Cc1c[nH]c2ccccc12)NS(=O)(=O)c1cccc(Cl)c1Cl (configuration not stated) | 12.4% | 5.6% | -2.4% | -1.2 | 5.2 | x
O=c1c2[nH]c3cccc(Cl)c3c2ncn1Cc1ccco1 | 0.8% | 27.6% | 3.9% | -3.1 | -1.8 | 22.7%
CCn1c(=O)c2cc(C(=O)N(C)c3cc(C)ccc3OC)sc2c2ccccc21 | -1.7% | u | 3.5% | -5.0 | -1.5 | 13.1µM*
